About 83,000 compounds went through this panel and 20% of them were active in at least one assay; those are over-represented in the sample as a whole.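 A percent growth of 40 corresponds to 60% growth inhibition; 0 means no net growth; -100 means all cells died. Active threshold: below 10.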 Unmarked numbers belong to inactive results. The source made the active and inactive calls.
Key:
Assay in all cases: NCI-60 one-dose screen, 48 h (100 = growth as untreated, 0 = no growth, -100 = all killed)
Settings in all cases: 10 µM unless noted
[1] = tested on: BT-549 breast
[2] = tested on: MDA-MB-435 melanoma
[3] = tested on: SW-620 colon
[4] = tested on: MCF7 breast
[5] = tested on: HCT-116 colon
[6] = tested on: KM12 colon
[7] = tested on: HCC-2998 colon

Structure (SMILES)	growth [1]	growth [2]	growth [3]	growth [4]	growth [5]	growth [6]	growth [7]
N#Cc1ccc(NC(=O)Nc2ccc(Oc3ccc(NC(=O)Nc4ccc(C#N)cc4)cc3)cc2)cc1	-15.5% (active)	35.6%	15.8%	20.5%	5.73% (active)	9.37% (active)	–
N#Cc1cccc(/C=C(/C(=O)c2ccccc2)c2ccccc2)c1	26.7%	8.38% (active)	7.39% (active)	9.11% (active)	25.6%	22.3%	–
Cc1cc(N2CCOCC2)nc(N2CCOCC2)n1	73.6%	96.4%	102%	90.7%	92.2%	107%	–
COc1ccc(/C=C(\C#N)c2ccccc2)cc1	85.4%	12%	71.4%	103%	85.4%	49.2%	–
Nc1nc2ncc(CCNc3ccc(C(=O)NC(CCC(=O)O)C(=O)O)cc3)nc2c(=O)[nH]1 (stereo not drawn)	114%	112%	103%	112%	107%	110%	–
COc1ccc(Cn2c(NCCCN(C)C)nc(=O)n(Cc3ccc(F)cc3)c2=O)cc1	92.5%	102%	100%	–	93.8%	99.8%	101%
Clc1cccc(Cc2cn3cc(-c4ccccc4)nc3s2)c1	77.5%	33.1%	30.2%	–	42.6%	–	17.7%
C/C(=N/N=C(N)N)c1ccc(N)cc1	70.1%	49%	97%	81.3%	103%	96%	–
COc1cc2c(-c3nc4cc(Cl)c(F)cc4s3)cc(=O)oc2c(C)c1OC	-81.8% (active)	-57.8% (active)	-58.3% (active)	-57.8% (active)	-2.68% (active)	-89.7% (active)	–
S=C(c1ccccc1)N1CCN(c2cccc(Cl)c2)CC1	105%	81.5%	98.5%	–	106%	92.5%	105%
COc1cc(C(=O)/C=C/c2cccnc2Nc2ccccc2)cc(OC)c1OC	-55.5% (active)	-23.3% (active)	-84% (active)	–	-94.9% (active)	-88.2% (active)	-76.7% (active)
Cc1ccc(C(C)C)cc1NC(=O)Nc1ccc([N+](=O)[O-])cc1	-1.5% (active)	11%	10.5%	-10.2% (active)	-23.2% (active)	2.72% (active)	–
O=C(/C=C/c1ccc(Cl)cc1)c1ccccc1	104%	97%	89.3%	24.1%	54%	77.1%	–
CO[C@H]1/C=C/O[C@@]2(C)Oc3c(C)c(O)c4c(O)c(c(/C=N/N5C(C)CN(Cc6ccccc6)CC5C)c(O)c4c3C2=O)NC(=O)/C(C)=C\C=C\[C@H](C)[C@H](O)[C@@H](C)[C@@H](O)[C@@H](C)[C@H](OC(C)=O)[C@@H]1C (stereo partly drawn)	125%	86.6%	80.1%	44.6%	37.9%	52.6%	–
NC(N)=NN=c1c(=O)c2ccccc2c1=O	92.3%	12.7%	-67% (active)	–	-37.8% (active)	73.8%	112%
COc1ccc2c3c(c(OCCCN(C)C)nc2c1)-c1ccc(Cl)cc1C3=O	92.5%	-7.72% (active)	-78.7% (active)	–	-90.9% (active)	-32.2% (active)	-95.2% (active)
COc1ccc(-c2c(N)noc2-c2cc(OC)c3c(c2)OCCO3)cc1	20.4%	-7.52% (active)	27%	–	0.565% (active)	0.643% (active)	18.9%
CN1COc2ccc3ccccc3c2C1	98.1%	106%	99.7%	–	93.1%	105%	93%
C[C@@H]1CC[C@H]2[C@@H](C)C(O)O[C@@H]3O[C@]4(C)CC[C@@H]1[C@]32OO4 (stereo partly drawn)	32.3%	2.52% (active)	17.5%	–	8.03% (active)	18.3%	41.3%
Cc1scc2c1N(C(=O)CN1CCN(C)CC1)c1ccccc1NC2=O	110%	110%	112%	–	111%	113%	103%

Structure (SMILES)	growth [1]	growth [2]	growth [3]	growth [4]	growth [5]	growth [6]	growth [7]
NC(=O)c1ncn([C@@H]2O[C@H](CO)[C@@H](O)[C@H]2O)n1	105%	101%	71.5%	–	89.6%	100%	87.6%
Nc1c2ccccc2nc2ccccc12 (tested in a mixture with another compound)	57.3%	18.6%	15.6%	–	13.6%	23%	28.7%
OCc1nnn(-c2ccccc2)c1CO	157%	114%	105%	–	105%	116%	119%
CCOC(=O)C1=C(COCCN)NC(C)=C(C(=O)OC)C1c1ccccc1Cl (stereo not drawn)	86.5%	68.7%	53.4%	–	45.9%	68.9%	3.32% (active)
COc1ccc(C(=O)Nc2nc(-c3ccc(Cl)cc3)cs2)cc1	105%	97.7%	96.3%	–	109%	99.2%	112%
COc1cc([C@@H]2c3cc4c(cc3C(O[C@@H]3O[C@@H]5CO[C@@H](c6cccs6)OC5[C@H](O)[C@H]3O)C3COC(=O)[C@@H]32)OCO4)cc(OC)c1O (stereo partly drawn)	-20.3% (active)	-21.1% (active)	-8.91% (active)	–	-56.7% (active)	-45.9% (active)	-76.4% (active)
Cc1cc(C(C)(C)C)cc(C)c1CC1=NCCN1	98.3%	100%	108%	–	112%	103%	96.4%
Cc1nn(-c2ccccc2)c2c1oc(=O)c1cc(Cl)ccc12	91%	106%	106%	–	95.2%	93.8%	102%
COC(=O)CCC1=C(CC(=O)OC)C(C)=N/C1=C\c1[nH]c(-c2ccc[nH]2)cc1OC	52.3%	17.3%	21.5%	–	9.33% (active)	28.1%	33.7%
CC[C@@H]1OC(=O)[C@H](C)[C@@H](O[C@H]2C[C@@](C)(OC)[C@@H](O)[C@H](C)O2)[C@H](C)[C@@H](O[C@@H]2O[C@H](C)C[C@H](N(C)C)[C@H]2O)[C@](C)(O)C[C@@H](C)[C@@H]2N[C@@H](COCCOC)O[C@H]([C@H]2C)[C@]1(C)O	92.2%	106%	111%	–	85.6%	126%	98.9%
CN(CCOc1ccc(CC2SC(=O)NC2=O)cc1)c1ccccn1 (stereo not drawn)	104%	98.3%	102%	–	103%	96.3%	112%
CC(C)(C)c1ccc(C(O)CCCN2CCC(C(O)(c3ccccc3)c3ccccc3)CC2)cc1 (stereo not drawn)	42.1%	-93.2% (active)	-77.1% (active)	–	-100% (active)	-73.5% (active)	-90.1% (active)
CC1=NN(c2ccccc2Cl)C(=O)/C1=C\c1cn(S(=O)(=O)c2ccc(C)cc2)c2ccccc12	112%	105%	98.4%	–	88.2%	109%	88.5%
CCCCCCCCCCC[C@@H](C[C@H]1OC(=O)[C@H]1CCCCCC)OC(=O)[C@@H](CC(C)C)NC=O	31.6%	69%	77.6%	–	34%	53%	55.1%
CCC[C@H](N[C@@H](C)C(=O)N1[C@H](C(=O)O)C[C@@H]2CCCC[C@@H]21)C(=O)OCC	113%	112%	114%	–	106%	104%	103%
CC(NC(=O)C(C)Oc1ccc(Cl)cc1Cl)C(=O)O (stereo not drawn)	108%	104%	105%	–	89.6%	109%	94.4%
Cc1ccsc1/C=C/C1=NCCCN1C	102%	103%	105%	–	103%	114%	102%
NC(=Nc1ccccc1)SCCCCSC(N)=Nc1ccccc1	86.4%	89.4%	92.3%	–	88%	94.2%	77.6%
Nc1ccc2c(c1)/C(=N/O)c1cc([N+](=O)[O-])ccc1-2	50.8%	50.9%	13.1%	–	47.3%	64.8%	103%

Source: PubChem BioAssay (NCI)
